This is part of a sample that, as a whole, favours compounds with a hit. Of some 83,000 tested, about 20% had one in any assay.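 How to read the values: 0–100, growth inhibition (40 = 60% inhibited); 0, no net growth; -100 to 0, cell death (-40 = 40% of starting cells died; -100 = all dead).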 Values without a mark were called inactive. Calls of active or inactive are those of the source. How the source made its calls: active means growth percent below 10; inactive means the rest.
Tests used:
Experiment in all cases: NCI-60 one-dose screen, 48 h (100 = growth as untreated, 0 = no growth, -100 = all killed)
Details in all cases: 10 µM unless noted
BT-549 breast = test system: BT-549 breast
MDA-MB-435 melanoma = test system: MDA-MB-435 melanoma
SW-620 colon = test system: SW-620 colon
MCF7 breast = test system: MCF7 breast
HCT-116 colon = test system: HCT-116 colon
HCC-2998 colon = test system: HCC-2998 colon
KM12 colon = test system: KM12 colon

Row | SMILES | growth (BT-549 breast) | growth (MDA-MB-435 melanoma) | growth (SW-620 colon) | growth (MCF7 breast) | growth (HCT-116 colon) | growth (HCC-2998 colon) | growth (KM12 colon)
1 | O=C(Nc1ccc2ncnc(Nc3ccc(F)c(Cl)c3)c2c1)c1ccccc1 | 74.2% | 80.4% | 88% | 47.2% | 47.2% | 98.7% | 79.6%
2 | COc1cc(/C=C/C(=O)c2ccc(NC(=O)CSc3nnc(-c4cc(OC)c(OC)c(OC)c4)n3-c3ccccc3)cc2)cc(OC)c1OC | -19.6% (active) | -36.1% (active) | -76.4% (active) | 11.2% | -80.6% (active) | -91.8% (active) | -6.65% (active)
3 | Cc1nccc2c3ccc(OCc4cn(-c5ccccc5)nn4)cc3n(CCCc3ccccc3)c12 | 81.3% | 87.7% | 69% | 51.3% | 54% | 102% | 78%
4 | COc1ccc(OCC(=O)OC(C)C)cc1 | 109% | 101% | 94.4% | 93.8% | 114% | 103% | 93.8%
5 | COc1ccc2c(c1)Oc1nc(N)c(C#N)c(N)c1C2Sc1ccc(SC)cc1 (stereo not drawn) | 38.9% | 24.2% | -8.99% (active) | -20.7% (active) | 10.2% | 58.9% | 53.3%
6 | CCOC(=O)c1ccc(Nc2ncnc3ccc(NC(=O)c4ccccc4)cc23)cc1 | 86.5% | 91.1% | 96% | 75.7% | 91.4% | 97.3% | 75.2%
7 | COc1cc(C2=NNC(c3ccc(N(C)C)cc3)C2)cc(OC)c1OC (stereo not drawn) | 35.1% | 19% | 20% | 20.2% | 9.9% (active) | 7.82% (active) | 14.4%
8 | COC(=O)/C=C1\SC(=Nc2cccc(Cl)c2)N(CCc2c[nH]c3ccccc23)C1=O | 44.8% | 42.7% | 40.5% | 20.1% | 38.2% | 52.9% | 24.3%
9 | Nc1c(C(=O)Nc2ccccc2)sc2nc3c(cc12)CN(C(=O)OCc1ccccc1)CC3 | 52.1% | -8.75% (active) | 30.1% | 21.1% | 28.7% | 77.5% | 39.1%
10 | O=C(Nc1ccccc1)NS(=O)(=O)c1c[nH]c(=S)[nH]c1=O | 92.1% | 108% | 105% | 100% | 93.8% | 114% | 105%
11 | CC(C)CSc1nc(Nc2ccccc2)c(C#N)c(-c2ccc(F)cc2)n1 | 28% | 77.4% | 55.2% | 69% | 7.9% (active) | 69.1% | 73.2%
12 | C=C(C)[C@@H]1CC[C@]2(C(=O)n3ccnc3)CC[C@]3(C)[C@H](CC[C@@H]4[C@@]5(C)CCCNC(C)(C)[C@@H]5CC[C@]43C)[C@@H]12 | 40.2% | -34.4% (active) | -62.8% (active) | -20.3% (active) | -76.7% (active) | 6.43% (active) | 28.4%
13 | O=C(CCl)N1CCCc2ccccc21 | 97.1% | 91.8% | 99% | 92% | 95.9% | 96.6% | 90.4%
14 | CCN(CC)c1ccc2c(c1)Oc1nc(N)c(C#N)c(N)c1C2Sc1ccc(OC)cc1 (stereo not drawn) | -0.405% (active) | -26.8% (active) | -8.27% (active) | 0.303% (active) | 2.7% (active) | -49.2% (active) | -33% (active)
15 | COc1ccc2[nH]c(=O)c(/C=C/C(=O)/C=C/c3ccc(O)c(OC)c3)cc2c1 | -22.8% (active) | -30% (active) | -24.8% (active) | 13% | -86.7% (active) | -74% (active) | -45% (active)
16 | COC(=O)c1ccc2c(c1)n(Cc1ccc3ccccc3c1)c[n+]2Cc1ccc2ccccc2c1 | 56.7% | 4.2% (active) | 37.6% | 29.2% | 32% | 33.9% | -8.69% (active)
17 | O=C(CSC(=S)N1CCCCC1)Nc1ccccc1 | 101% | 110% | 102% | 99.8% | 92.4% | 98.2% | 95.8%

Row | SMILES | growth (BT-549 breast) | growth (MDA-MB-435 melanoma) | growth (SW-620 colon) | growth (MCF7 breast) | growth (HCT-116 colon) | growth (HCC-2998 colon) | growth (KM12 colon)
18 | C=C1C(=O)O[C@H]2[C@H]1CC/C(COC(=O)CCCCCCCCC(=O)OC/C1=C/CC[C@@]3(C)O[C@H]3[C@H]3OC(=O)C(=C)[C@@H]3CC1)=C\CC[C@@]1(C)O[C@@H]21 | 2.59% (active) | 8.17% (active) | 2.58% (active) | -37% (active) | -62.7% (active) | 44.2% | 20.2%
19 | COc1cc(-c2csc(NC(=O)Nc3ccc(C(F)(F)F)cc3)n2)cc(OC)c1OC | -8.1% (active) | -26.9% (active) | 14.8% | 0.456% (active) | 5.03% (active) | 19.3% | 7.27% (active)
20 | COC(=O)/C=C1\SC(=Nc2ccc(F)cc2)N(CCc2c[nH]c3ccccc23)C1=O | 88.4% | 114% | 106% | 74.9% | 87.8% | 102% | 100%
21 | O=[N+]([O-])c1ccc(Oc2ccc(-c3ccccc3)cc2)cc1 | 79.6% | 101% | 99% | 84.4% | 73.4% | 92.2% | 89.5%
22 | Cc1cc(O)cc(O)c1N=NC1=NCCS1 | 93.9% | 105% | 111% | 86.5% | 93.3% | 95.7% | 102%
23 | C=C1C(=O)O[C@H]2[C@H]1CC/C(COC(=O)CCC(=O)OC/C1=C/CC[C@@]3(C)O[C@H]3[C@H]3OC(=O)C(=C)[C@@H]3CC1)=C\CC[C@@]1(C)O[C@@H]21 | 67.1% | 44.5% | 5.48% (active) | 12% | -43% (active) | 93.8% | 85%
24 | COc1ccc2c(c1)/C(=C1\S/C(=N/c3nnc(C)s3)NC1=O)C(=O)N2Cc1ccc(Cl)cc1 | 54.6% | 52.8% | 49.3% | 45.8% | 31.7% | 34.2% | 28.6%
25 | S=C(Nc1ccc(Cl)cc1)c1ccccn1 | 94.5% | 106% | 100% | 81.4% | 89.7% | 110% | 100%
26 | C=C1C(=O)O[C@H]2[C@H]1CC/C(COC(=O)c1cccnc1)=C\CC[C@@]1(C)O[C@@H]21 | 68.4% | 49.7% | 17.7% | 21.4% | 15.9% | 108% | 109%
27 | O=C1c2ccccc2C(=O)c2c1oc1c2c(=O)[nH]c2ccccc21 | 73.9% | 83.7% | 89.2% | 48.8% | 55.5% | 103% | 66.2%
28 | COc1ccc(-n2cc(COc3ccc4c5ccnc(C)c5n(CC(C)C)c4c3)nn2)cc1 | 66% | 87.3% | 78.9% | 54.3% | 50.5% | 85.1% | 80.2%
29 | Cc1nnc(/N=C2\NC(=O)/C(=C/c3ccsc3)S2)s1 | 94.6% | 91.5% | 98.8% | 79% | 83.6% | 95.7% | 84.7%
30 | C/C(=C\c1cnc(C)s1)[C@@H]1C[C@@H]2O[C@@H]2CCC[C@H](C)[C@H](O)[C@@H](C)C(=O)C(C)(C)[C@@H](O)CC(=O)O1 | 39.4% | 4.21% (active) | 34.8% | 17.1% | 18.4% | 18.6% | 24.6%
31 | C#CCN(CCCOc1ccc(Cl)cc1Cl)CCCSC(=O)CCCCCN1/C(=C\C=C2/CCCC(/C=C/C3=[N+](CCCCCC(=O)[O-])c4ccccc4C3(C)C)=C2Cl)C(C)(C)c2ccccc21 | -34.2% (active) | -60.1% (active) | 3.31% (active) | 6.92% (active) | 9.39% (active) | 40.3% | 6.88% (active)
32 | O=C1C(=O)c2c(nc3ccc(Br)cn23)-c2ccccc21 | -86.8% (active) | -94% (active) | -79.6% (active) | -54.1% (active) | -88.9% (active) | -82.5% (active) | -41.5% (active)
33 | Nc1n[nH]c2cccc(C#Cc3cccc(NC(=O)c4cc(N5CCOCC5)cc(C(F)(F)F)c4)c3)c12 | 63.4% | 45.8% | 46.6% | 46.6% | 19.4% | 31.3% | 54.5%
34 | COc1cc2nc3c(=O)n(CCN(C)C)cnn3c(=O)c2cc1OC | 98.6% | 97.3% | 97% | 95.9% | 101% | 99.3% | 95.1%

From PubChem BioAssay (NCI)
